A number with no mark means an inactive call.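 How the source made its calls: active = AUC reduced over 20% with Padj below 0.05 in at least 2 of 3 replicates; inactive = otherwise.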
Tests used:
Roseburia intestinalis = experiment: growth AUC relative to DMSO control (median of replicates) (fraction); higher = more growth (less inhibition), active = hit call of the paper; settings: 20 µM; 24 h
Procedure, shortened: (§1)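 Each value is the median of three biological replicates, grown on separate days, of a gut bacterial monoculture incubated anaerobically at 37 °C in mGAM with 20 µM compound (1% DMSO). Cultures started at OD600 0.05 and were read at OD600 hourly for 24 h, with the minimum OD set to 0. Area under the growth curve was normalised to the plate median of solvent-only wells, or to row and column medians on the industrial chemical plate.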

Streptococcus salivarius = experiment: as above; settings: 20 µM; 24 h
Procedure, shortened: as §1

Structure (SMILES) | growth AUC (Roseburia intestinalis) | growth AUC (Streptococcus salivarius)
CC(C)N(C)S(=O)(=O)NC(=O)c1cc(-n2c(=O)cc(C(F)(F)F)[nH]c2=O)c(F)cc1Cl | 0.987 | 1.01
CCOCCOC(=O)C(C)Oc1ccc(Oc2ncc(C(F)(F)F)cc2Cl)cc1 (configuration not stated) | 0.953 | 0.959
CCOC(=O)Cn1c(=O)sc2cccc(Cl)c21 | 0.968 | 0.961
CCCN(CCC)C(=O)SCC | 0.948 | 1
CCC([O-])=C1C(=O)CC(C(=O)[O-])CC1=O.[Ca+2] (configuration not stated) | 1.12 | 0.917
CN(C)C=O | 1.1 | 0.999
CCOC(=O)Cc1[nH]nc2ccc(Cl)cc12 | 1.14 | 1
CCOC(=O)NCCOc1ccc(Oc2ccccc2)cc1 | 0.984 | 0.976
CON=C(Cc1cccnc1)c1ccc(Cl)cc1Cl | 1.05 | 0.997
CN(C)C(=O)NC1CCCCCCC1 | 1.08 | 1.05
CNc1nc(NC(C)C)nc(SC)n1 | 0.995 | 0.975
CCc1cccc(C)c1N(C(=O)C(=O)O)C(C)COC (configuration not stated) | 0.982 | 1
CCc1cccc(CC)c1N(COC)C(=O)CS(=O)(=O)[O-].[Na+] | 1.03 | 0.964
c1ccc(Nc2ccccc2)cc1 | 1.01 | 1.02
ClC=C(c1ccc(Cl)cc1)c1ccc(Cl)cc1 | 0.932 | 0.928
O=C(NCc1ncc(C(F)(F)F)cc1Cl)c1c(Cl)cccc1Cl | 0.968 | 0.967
CCNc1nc(N)[nH]c(=O)n1 | 1.06 | 0.978
O=c1cccc2n1CCn1c-2cccc1=O | 0.991 | 1.02

Structure (SMILES) | growth AUC (Roseburia intestinalis) | growth AUC (Streptococcus salivarius)
O.O=C(Nc1ccc([N+](=O)[O-])cc1Cl)c1cc(Cl)ccc1O | 0.869 | 0.085 (active)
Cc1cccc(C)c1N(CCSCC(O)C(=O)[O-])C(=O)CO.[Na+] (configuration not stated) | 1.02 | 0.97
S=C([S-])NCCNC(=S)[S-].S=C([S-])NCCNC(=S)[S-].[Mn+2].[Zn+2] | 0.999 | 1.03
CO/N=C(/C(=O)O)c1ccccc1CO/N=C(\C)c1cccc(C(F)(F)F)c1 | 1.01 | 0.915
COC(=O)C(C)Oc1cc(Cl)c(Cl)cc1Cl (configuration not stated) | 1.01 | 1.02
Cc1ccc2c(c1)[C@H](Nc1nc(N)nc(C(C)F)n1)[C@@H](C)C2 (some centres not stated) | 0.948 | 1.01
CCCCOC(=O)[C@@H](C)Oc1ccc(Oc2ccc(C(F)(F)F)cn2)cc1 | 0.973 | 0.969
O=C(O)CNC(=O)c1cnccc1C(F)(F)F | 1.03 | 1
COc1cc(OC)nc(NC(=O)NS(=O)(=O)c2c(-c3nnn(C)n3)cnn2C)n1 | 0.948 | 0.953
C#CCOC(=O)[C@@H](C)Oc1ccc(Oc2ncc(Cl)cc2F)cc1 | 1.06 | 0.959
CCOC(=O)Nc1cccc(OC(=O)Nc2cccc(C)c2)c1 | 0.912 | 0.971
CCNc1nc(NC(C)CC)nc(OC)n1 (configuration not stated) | 1.07 | 1.02
CC(C)NS(=O)(=O)NC(=O)c1cc(-n2c(=O)cc(C(F)(F)F)[nH]c2=O)c(F)cc1Cl | 1 | 1
CC(C)N(C(=O)CS(=O)CC(=O)O)c1ccc(F)cc1 (configuration not stated) | 1.03 | 0.948
COc1ccc(Cl)c(Cl)c1Cl | 0.999 | 1.06
Cc1cc(C)cc(OCC(C)Nc2nc(N)nc(C(C)(C)F)n2)c1 (configuration not stated) | 0.971 | 0.967
CCc1ccc(O)cc1 | 0.919 | 0.946
COC(=O)Nc1ccc(Cl)c(Cl)c1 | 1 | 0.918

Source: the supplement of paper PMC12669032
